# Measured values taken from PMC9911399, “Two distinct binding modes provide the RNA-binding protein RbFox with extraordinary sequence specificity”.
# Positions count from the first letter of the chain named. Whole data set: some 16,000 sequences, median “ka relative to ugcaugu” near 0.0091, cut for the highest 2% near 0.032. The entries come from a sample that favours the highest values as a whole.
# T1: RBFOX1 RRM (Homo sapiens, UniProt Q9NWB1 109-208)
# T1 sequence: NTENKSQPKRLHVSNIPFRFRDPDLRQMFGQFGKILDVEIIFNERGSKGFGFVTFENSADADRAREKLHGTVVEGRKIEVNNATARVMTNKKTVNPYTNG
# B1: CCGCAGU (DNA:RNA)
# RNA: GGGAGACCGGAAUUCAGAUUGUCCCCGCAGUUUAAAUCCCGUCGUAGCCACCA
# DNA 1: CAATCTGAATTCCGGTCTCCC
# DNA 2: TGGTGGCTACGACGGGATT
# B2: AACCGUA (DNA:RNA)
# RNA: B1 RNA with C25A, C26A, G27C, A29G, G30U, U31A
# DNA 1: CAATCTGAATTCCGGTCTCCC
# DNA 2: TGGTGGCTACGACGGGATT
# B3: CGCCCCG (DNA:RNA)
# RNA: B1 RNA with C26G, G27C, A29C, G30C, U31G
# DNA 1: CAATCTGAATTCCGGTCTCCC
# DNA 2: TGGTGGCTACGACGGGATT
# B4: UUGCACU (DNA:RNA)
# RNA: B1 RNA with C25U, C26U, G30C
# DNA 1: CAATCTGAATTCCGGTCTCCC
# DNA 2: TGGTGGCTACGACGGGATT
# B5: GGGAUAU (DNA:RNA)
# RNA: B1 RNA with C25G, C26G, C28A, A29U, G30A
# DNA 1: CAATCTGAATTCCGGTCTCCC
# DNA 2: TGGTGGCTACGACGGGATT
# B6: UAAGUGG (DNA:RNA)
# RNA: B1 RNA with C25U, C26A, G27A, C28G, A29U, U31G
# DNA 1: CAATCTGAATTCCGGTCTCCC
# DNA 2: TGGTGGCTACGACGGGATT
# B7: GUUAAGA (DNA:RNA)
# RNA: B1 RNA with C25G, C26U, G27U, C28A, U31A
# DNA 1: CAATCTGAATTCCGGTCTCCC
# DNA 2: TGGTGGCTACGACGGGATT
# B8: GUGGGUC (DNA:RNA)
# RNA: B1 RNA with C25G, C26U, C28G, A29G, G30U, U31C
# DNA 1: CAATCTGAATTCCGGTCTCCC
# DNA 2: TGGTGGCTACGACGGGATT
# B9: UGGUCUU (DNA:RNA)
# RNA: B1 RNA with C25U, C26G, C28U, A29C, G30U
# DNA 1: CAATCTGAATTCCGGTCTCCC
# DNA 2: TGGTGGCTACGACGGGATT
# B10: CUGGUCU (DNA:RNA)
# RNA: B1 RNA with C26U, C28G, A29U, G30C
# DNA 1: CAATCTGAATTCCGGTCTCCC
# DNA 2: TGGTGGCTACGACGGGATT
# B11: UGGGGUC (DNA:RNA)
# RNA: B1 RNA with C25U, C26G, C28G, A29G, G30U, U31C
# DNA 1: CAATCTGAATTCCGGTCTCCC
# DNA 2: TGGTGGCTACGACGGGATT
# B12: UGGGUCU (DNA:RNA)
# RNA: B1 RNA with C25U, C26G, C28G, A29U, G30C
# DNA 1: CAATCTGAATTCCGGTCTCCC
# DNA 2: TGGTGGCTACGACGGGATT
# B13: CUGGGUC (DNA:RNA)
# RNA: B1 RNA with C26U, C28G, A29G, G30U, U31C
# DNA 1: CAATCTGAATTCCGGTCTCCC
# DNA 2: TGGTGGCTACGACGGGATT
# B14: CAUUGUG (DNA:RNA)
# RNA: B1 RNA with C26A, G27U, C28U, A29G, G30U, U31G
# DNA 1: CAATCTGAATTCCGGTCTCCC
# DNA 2: TGGTGGCTACGACGGGATT
# B15: GGUCGAG (DNA:RNA)
# RNA: B1 RNA with C25G, C26G, G27U, A29G, G30A, U31G
# DNA 1: CAATCTGAATTCCGGTCTCCC
# DNA 2: TGGTGGCTACGACGGGATT
# B16: AGGUCCC (DNA:RNA)
# RNA: B1 RNA with C25A, C26G, C28U, A29C, G30C, U31C
# DNA 1: CAATCTGAATTCCGGTCTCCC
# DNA 2: TGGTGGCTACGACGGGATT
# B17: CCUGCUG (DNA:RNA)
# RNA: B1 RNA with G27U, C28G, A29C, G30U, U31G
# DNA 1: CAATCTGAATTCCGGTCTCCC
# DNA 2: TGGTGGCTACGACGGGATT
# B18: UGUCGUU (DNA:RNA)
# RNA: B1 RNA with C25U, C26G, G27U, A29G, G30U
# DNA 1: CAATCTGAATTCCGGTCTCCC
# DNA 2: TGGTGGCTACGACGGGATT
# B19: UGUUAAA (DNA:RNA)
# RNA: B1 RNA with C25U, C26G, G27U, C28U, G30A, U31A
# DNA 1: CAATCTGAATTCCGGTCTCCC
# DNA 2: TGGTGGCTACGACGGGATT
# B20: UGUUUGU (DNA:RNA)
# RNA: B1 RNA with C25U, C26G, G27U, C28U, A29U
# DNA 1: CAATCTGAATTCCGGTCTCCC
# DNA 2: TGGTGGCTACGACGGGATT
# B21: UGUUUUU (DNA:RNA)
# RNA: B1 RNA with C25U, C26G, G27U, C28U, A29U, G30U
# DNA 1: CAATCTGAATTCCGGTCTCCC
# DNA 2: TGGTGGCTACGACGGGATT
# B22: UGCUGUG (DNA:RNA)
# RNA: GGGAGACCGGAAUUCAGAUUGUCCUGCUGUGUUAAAUCCCGUCGUAGCCACCA
# DNA 1: CAATCTGAATTCCGGTCTCCC
# DNA 2: TGGTGGCTACGACGGGATT
# B23: UGUGUUU (DNA:RNA)
# RNA: B22 RNA with C27U, U28G, G29U, G31U
# DNA 1: CAATCTGAATTCCGGTCTCCC
# DNA 2: TGGTGGCTACGACGGGATT
# B24: UGUUUGA (DNA:RNA)
# RNA: B22 RNA with C27U, G29U, U30G, G31A
# DNA 1: CAATCTGAATTCCGGTCTCCC
# DNA 2: TGGTGGCTACGACGGGATT
# B25: UGUGUUG (DNA:RNA)
# RNA: B22 RNA with C27U, U28G, G29U
# DNA 1: CAATCTGAATTCCGGTCTCCC
# DNA 2: TGGTGGCTACGACGGGATT
# B26: CGUUUGA (DNA:RNA)
# RNA: B1 RNA with C26G, G27U, C28U, A29U, U31A
# DNA 1: CAATCTGAATTCCGGTCTCCC
# DNA 2: TGGTGGCTACGACGGGATT
# B27: UGUGUGU (DNA:RNA)
# RNA: B1 RNA with C25U, C26G, G27U, C28G, A29U
# DNA 1: CAATCTGAATTCCGGTCTCCC
# DNA 2: TGGTGGCTACGACGGGATT
# B28: CUGUGUU (DNA:RNA)
# RNA: B1 RNA with C26U, C28U, A29G, G30U
# DNA 1: CAATCTGAATTCCGGTCTCCC
# DNA 2: TGGTGGCTACGACGGGATT
# B29: CAGCUCA (DNA:RNA)
# RNA: B1 RNA with C26A, A29U, G30C, U31A
# DNA 1: CAATCTGAATTCCGGTCTCCC
# DNA 2: TGGTGGCTACGACGGGATT
# B30: GUAUCUG (DNA:RNA)
# RNA: B22 RNA with U25G, G26U, C27A, G29C
# DNA 1: CAATCTGAATTCCGGTCTCCC
# DNA 2: TGGTGGCTACGACGGGATT
# B31: AAUGCCC (DNA:RNA)
# RNA: GGGAGACCGGAAUUCAGAUUGUCCAAUGCCCUUAAAUCCCGUCGUAGCCACCA
# DNA 1: CAATCTGAATTCCGGTCTCCC
# DNA 2: TGGTGGCTACGACGGGATT
# Molecular target: T1, RBFOX1 RRM
# Experiment: EMSA; HiTS-Eq, 1 nM pool, 10 min; buffer printed only for the single-RNA assays: 10 mM Tris pH 7.5, 150 mM NaCl, 3.4 mM EDTA, 0.001% NP-40, 30 C
# Conditions: tags: His6 N-terminal (pET28a); label: 5' 32P
# How it was run: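 Purified RbFox RRM, wild type or mutant, was incubated for 10 min in 50 µL with 1 nM of a 5′-radiolabelled RNA pool carrying 7 randomized nucleotides, whose flanks were annealed to DNA oligonucleotides, over a series of increasing protein concentrations. Unbound RNA was resolved on 8% native PAGE, cut out, reverse-transcribed, barcoded by PCR and sequenced on an Illumina HiSeq 2500. Relative association constants were derived from changes in read counts for each RNA species versus the control reaction and normalised to the cognate motif.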
row,Binder,binding signal
1,B1,0.00716 KA relative to UGCAUGU
2,B2,0.00191 KA relative to UGCAUGU
3,B3,0.007 KA relative to UGCAUGU
4,B4,0.021 KA relative to UGCAUGU
5,B5,0.0263 KA relative to UGCAUGU
6,B6,0.00934 KA relative to UGCAUGU
7,B7,0.012 KA relative to UGCAUGU
8,B8,0.0192 KA relative to UGCAUGU
9,B9,0.0179 KA relative to UGCAUGU
10,B10,0.0225 KA relative to UGCAUGU
11,B11,0.0387 KA relative to UGCAUGU
12,B12,0.0375 KA relative to UGCAUGU
13,B13,0.0291 KA relative to UGCAUGU
14,B14,0.0157 KA relative to UGCAUGU
15,B15,0.0142 KA relative to UGCAUGU
16,B16,0.00339 KA relative to UGCAUGU

row,Binder,binding signal
1,B17,0.0192 KA relative to UGCAUGU
2,B18,0.021 KA relative to UGCAUGU
3,B19,0.0109 KA relative to UGCAUGU
4,B20,0.0434 KA relative to UGCAUGU
5,B21,0.0221 KA relative to UGCAUGU
6,B22,0.0347 KA relative to UGCAUGU
7,B23,0.0186 KA relative to UGCAUGU
8,B24,0.0341 KA relative to UGCAUGU
9,B25,0.0299 KA relative to UGCAUGU
10,B26,0.0182 KA relative to UGCAUGU
11,B27,0.0346 KA relative to UGCAUGU
12,B28,0.0207 KA relative to UGCAUGU
13,B29,0.00282 KA relative to UGCAUGU
14,B30,0.015 KA relative to UGCAUGU
15,B31,0.00474 KA relative to UGCAUGU
